Experimental data from PubChem BioAssay.
Active and inactive are the calls of the source.

Columns and labels:
[1] = optical density shifts of acrAB sulA E. coli – strain DRC41, OD650, 48 h, E. coli filamentation inducer project, primary screen (AID 1152); conditions: higher = more signal, called active from +8 up or from −8 down;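 also: E. coli MC1000 strain DRC41 lacking acrAB efflux pump and sulA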
[2] = probe aLefty1 binding on compound microarray – biochemical, small-molecule microarray, 635/667 nm fluorescence, primary screen (AID 1153); conditions: higher = more signal;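 also: score merges spot fluorescence with signal-to-noise ratio from the scanned slide images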
[3] = plasmodial surface anion channel blockers, osmotic lysis – cell-based, P. falciparum Indochina, OD700, 1 h, primary screen (AID 1154); conditions: P. falciparum Indochina infected RBC osmotic lysis, higher = more signal, called active from +8 up or from −8 down
[4] = plasmodial surface anion channel blockers, osmotic lysis – cell-based, P. falciparum Indochina, OD700, 2 h, primary screen (AID 1155);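 also: lysis reports solute entry through the parasite surface anion channel PSAC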; conditions: P. falciparum Indochina infected erythrocytes, higher = more signal, called active from +8 up or from −8 down
[5] = changes in parasitized red cell lysis, either direction – P. falciparum Indochina, OD700, 3 h, PSAC antagonist project, primary screen (AID 1156); conditions: P. falciparum-infected erythrocytes, osmotic lysis, higher = more signal, called active from +8 up or from −8 down
[6] = plasmodial surface anion channel blockers, osmotic lysis – cell-based, P. falciparum Indochina, OD700, 18 h, primary screen (AID 1157); conditions: P. falciparum Indochina infected erythrocytes, osmotic lysis OD700, 18 h; higher = more signal, called active from +8 up or from −8 down
[7] = S6 kinase pathway phospho-S6 level changes – cell-based, A549, cytoblot, luminescence, serum-stimulated, primary screen (AID 1158); conditions: 5 h, higher = more signal;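 also: serum-stimulated A549 lung adenocarcinoma cells; signal is phosphorylated S6 detected by cytoblot immunostaining with HRP secondary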
[8] = target: NADPH oxidase 2 (Homo sapiens) (UniProt P04839); assay: compounds shifting NOX2 Amplex Red fluorescence – cell-based, HEK293-NOX2, PMA-stimulated, NOX inhibitor project, primary screen (AID 1159); conditions: 45 min, higher = more signal, called active from +8 up or from −8 down; also: test concentration not given here
Sequence of NADPH oxidase 2 (Homo sapiens) (P04839 whole entry, looked up): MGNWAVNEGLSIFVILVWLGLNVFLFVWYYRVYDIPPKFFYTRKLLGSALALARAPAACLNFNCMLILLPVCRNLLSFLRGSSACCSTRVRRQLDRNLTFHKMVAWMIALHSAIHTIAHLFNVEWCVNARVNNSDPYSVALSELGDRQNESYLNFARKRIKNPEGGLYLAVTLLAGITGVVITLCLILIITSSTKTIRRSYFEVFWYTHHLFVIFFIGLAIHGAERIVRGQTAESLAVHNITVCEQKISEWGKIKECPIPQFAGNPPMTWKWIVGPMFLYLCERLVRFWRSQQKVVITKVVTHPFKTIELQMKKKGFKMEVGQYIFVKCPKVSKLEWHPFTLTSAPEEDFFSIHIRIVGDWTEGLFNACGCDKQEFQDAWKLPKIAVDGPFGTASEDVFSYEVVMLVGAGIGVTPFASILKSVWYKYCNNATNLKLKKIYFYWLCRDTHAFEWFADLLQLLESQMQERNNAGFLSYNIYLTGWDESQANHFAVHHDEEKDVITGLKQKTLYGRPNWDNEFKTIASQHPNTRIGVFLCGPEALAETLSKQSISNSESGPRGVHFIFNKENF

[9] = target: NADPH oxidase 4 (Homo sapiens) (UniProt Q9NPH5); assay: compounds shifting NOX4 Amplex Red fluorescence – cell-based, HEK293-NOX4, tetracycline-induced, NOX inhibitor project, primary screen (AID 1160); conditions: HEK293-NOX4, Amplex Red H2O2 fluorescence, 45 min; higher = more signal, called active from +8 up or from −8 down
Sequence of NADPH oxidase 4 (Homo sapiens) (Q9NPH5 whole entry, looked up): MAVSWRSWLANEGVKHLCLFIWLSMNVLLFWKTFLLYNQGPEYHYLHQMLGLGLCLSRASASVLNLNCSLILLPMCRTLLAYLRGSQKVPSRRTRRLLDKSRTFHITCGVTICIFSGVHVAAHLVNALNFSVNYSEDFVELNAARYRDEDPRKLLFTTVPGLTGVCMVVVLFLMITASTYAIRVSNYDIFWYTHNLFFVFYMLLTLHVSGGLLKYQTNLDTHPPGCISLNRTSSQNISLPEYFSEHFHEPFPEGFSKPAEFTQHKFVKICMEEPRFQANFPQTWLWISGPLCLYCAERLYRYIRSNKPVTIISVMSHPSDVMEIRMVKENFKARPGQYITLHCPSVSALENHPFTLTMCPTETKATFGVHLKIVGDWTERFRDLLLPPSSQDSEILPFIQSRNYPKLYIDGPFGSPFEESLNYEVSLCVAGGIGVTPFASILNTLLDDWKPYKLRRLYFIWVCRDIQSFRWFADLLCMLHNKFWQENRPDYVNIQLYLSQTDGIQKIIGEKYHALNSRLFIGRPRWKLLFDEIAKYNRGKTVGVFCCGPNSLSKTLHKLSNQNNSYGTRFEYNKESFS

[10] = target: NADPH oxidase 5 (Homo sapiens) (UniProt Q96PH1); assay: compounds shifting NOX5 Amplex Red fluorescence – cell-based, HEK293-NOX5, NOX inhibitor project, primary screen (AID 1161); conditions: HEK293-NOX5, ionomycin, 45 min, higher = more signal
Sequence of NADPH oxidase 5 (Homo sapiens) (Q96PH1 whole entry, looked up): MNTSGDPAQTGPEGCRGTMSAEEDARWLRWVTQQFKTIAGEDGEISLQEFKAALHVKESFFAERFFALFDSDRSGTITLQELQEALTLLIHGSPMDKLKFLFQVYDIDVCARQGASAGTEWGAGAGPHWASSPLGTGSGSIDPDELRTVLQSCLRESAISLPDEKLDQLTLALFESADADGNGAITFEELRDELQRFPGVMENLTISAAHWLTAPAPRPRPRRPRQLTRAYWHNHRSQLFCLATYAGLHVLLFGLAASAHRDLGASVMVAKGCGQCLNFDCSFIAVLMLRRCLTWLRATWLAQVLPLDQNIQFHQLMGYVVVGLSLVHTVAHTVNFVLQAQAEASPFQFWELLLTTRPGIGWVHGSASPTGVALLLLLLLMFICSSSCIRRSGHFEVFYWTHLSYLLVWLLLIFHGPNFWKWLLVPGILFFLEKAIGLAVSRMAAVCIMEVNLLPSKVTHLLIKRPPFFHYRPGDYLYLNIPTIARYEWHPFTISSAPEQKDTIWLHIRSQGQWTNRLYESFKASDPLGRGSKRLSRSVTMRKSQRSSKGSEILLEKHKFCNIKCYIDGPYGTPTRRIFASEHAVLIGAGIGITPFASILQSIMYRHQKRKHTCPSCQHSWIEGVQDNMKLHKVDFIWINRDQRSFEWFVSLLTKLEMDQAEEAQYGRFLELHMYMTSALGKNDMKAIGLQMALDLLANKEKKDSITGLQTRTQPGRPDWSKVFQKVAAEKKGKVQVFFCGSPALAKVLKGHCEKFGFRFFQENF

| Compound | z-score [1] | composite z-score [2] | z-score [3] | z-score [4] | z-score [5] | z-score [6] | z-score [7] | z-score [8] | z-score [9] | z-score [10] |
| --- | --- | --- | --- | --- | --- | --- | --- | --- | --- | --- |
| COCCOC(=O)N1C(=O)[C@@]2(c3cc(C#CC4(O)CCCCCC4)ccc31)[C@H](C(=O)N1CCCCCCC1)[C@H]1C(=O)O[C@H](c3ccccc3)[C@H](c3ccccc3)N1[C@@H]2c1ccccc1OCCO | 0.139 (inactive) | 2.53 | 1.04 (inactive) | 1.53 (inactive) | 1.05 (inactive) | 1.07 (inactive) | 0.535 | 0.528 (inactive) | -0.409 (inactive) | 1.29 |
| COc1cc2c(cc1OC)CN(C(=O)[C@@H]1[C@H]3C(=O)O[C@H](c4ccccc4)[C@H](c4ccccc4)N3[C@H](c3ccccc3OCCO)[C@@]13C(=O)Nc1ccc(C#CCNC(N)=O)cc13)CC2 | 0.97 (inactive) | 0.882 | 1.14 (inactive) | -0.45 (inactive) | 0.333 (inactive) | -2.15 (inactive) | 3.09 | 1.24 (inactive) | 0.964 (inactive) | -0.0555 |
| C=CC[C@@H](OC(=O)Nc1ccc(OC)cc1)c1ccc(O)c2ccccc12 | 0.122 (inactive) | -0.0615 | 3.63 (inactive) | 0.661 (inactive) | -0.335 (inactive) | 0.279 (inactive) | 0.229 | -6.06 (inactive) | -1.69 (inactive) | -0.308 |
| [N-]=[N+]=NCc1ccccc1C[C@]1(C(=O)NCCN2CCOCC2)N=C(c2ccc(OCCCO)cc2)O[C@H]1c1ccccc1N=[N+]=[N-] | 0.991 (inactive) | 0.586 | 34.3 (active) | 31.4 (active) | 2.82 (inactive) | 8.68 (active) | -0.176 | -1.69 (inactive) | 0.636 (inactive) | -0.368 |
| COc1cc(C(O)C2C=CC3C(=O)N(c4ccccc4)C(=O)C3N2Nc2ccc(C#N)cc2)cc(OC)c1OC (stereo not given) | -1.64 (inactive) | 0.233 | 24 (active) | 7.24 (inactive) | 0.86 (inactive) | 1.76 (inactive) | -1.15 | -2.04 (inactive) | -5.26 (inactive) | -5.34 |
| COc1ccc(CCNC(=O)[C@@]2(Sc3ccc(C)cc3)CC(=O)N(Cc3ccccc3Cl)[C@@H]2c2ccc(CO)cc2I)cc1 | 0.265 (inactive) | 0.198 | 9.86 (active) | 0.902 (inactive) | 1.53 (inactive) | 0.231 (inactive) | 0.0671 | 1.54 (inactive) | -1.54 (inactive) | 1.32 |
| CCOC(=O)C1=CC[C@@H](c2ccccc2)N(S(=O)(=O)c2ccc(C)cc2)[C@H]1C(=O)OCC | -0.488 (inactive) | 0.632 | 3.81 (inactive) | 1.17 (inactive) | -0.54 (inactive) | 0.583 (inactive) | -0.338 | 0.439 (inactive) | -1.45 (inactive) | -0.75 |
| [N-]=[N+]=NCc1ccccc1C[C@]1(C(=O)NCC(O)CO)N=C(c2ccc(OCCCO)cc2)O[C@H]1c1ccccc1N=[N+]=[N-] (stereo not given in full) | 0.801 (inactive) | 0.12 | 31.1 (active) | 32.2 (active) | 2.92 (inactive) | 3.93 (inactive) | 0.828 | -0.689 (inactive) | -0.154 (inactive) | -1.77 |
| COCCOC(=O)N1C(=O)[C@@]2(c3cc(C#CCNC(N)=O)ccc31)[C@H](C(=O)N1CCN(c3ncccn3)CC1)[C@H]1C(=O)O[C@H](c3ccccc3)[C@H](c3ccccc3)N1[C@@H]2c1ccccc1OCCO | 1.07 (inactive) | 0.248 | 2.72 (inactive) | 1.32 (inactive) | 0.749 (inactive) | 0.883 (inactive) | 0.915 | 1.99 (inactive) | 0.756 (inactive) | -1.08 |
| COC(=O)C1=CC(CCCO)=CC(C2CC2)N(Cc2sc3ccccc3c2Cl)C=C1C(=O)OC (stereo not given) | -0.899 (inactive) | 0.335 | 10.6 (active) | 2.09 (inactive) | 0.901 (inactive) | 1.23 (inactive) | -0.18 | -0.986 (inactive) | -1.76 (inactive) | 0.19 |
| O=C(CS)NCCCCCCNC(=O)[C@@H]1C[C@@H]2C(=O)N3CCC[C@H]3C(=O)N2[C@@H]1c1ccc(O)cc1 | 0.113 (inactive) | -0.55 | 4.95 (inactive) | 0.471 (inactive) | 2.2 (inactive) | 0.252 (inactive) | -0.574 | 0.489 (inactive) | -1.38 (inactive) | -0.141 |
| CC(C)N1C(=O)[C@@]2(c3ccc([N+](=O)[O-])cc3)CC(=O)N(CC34CC5CC(CC(C5)C3)C4)[C@@H]2c2ccc(CO)cc21 | 0.0258 (inactive) | 1.04 | 0.297 (inactive) | 0.328 (inactive) | 0.0625 (inactive) | 0.131 (inactive) | -0.561 | 0.306 (inactive) | -0.0646 (inactive) | 0.607 |
| CC(C)C(=C=CC[C@H](O)c1cccc(OCCO)c1)C[C@H](O)COCc1ccccc1 | 0.142 (inactive) | 0.0455 | 12.8 (active) | 2.04 (inactive) | 0.367 (inactive) | 0.627 (inactive) | -0.145 | -1.77 (inactive) | -0.716 (inactive) | -2.13 |
| CC(=CC1CCCCC1)[C@@H](NC(=O)c1ccc(C(F)(F)F)cc1)c1ccc(-c2ccccc2)cc1 | -2.14 (inactive) | 0.117 | 3.47 (inactive) | 1.03 (inactive) | 0.482 (inactive) | 0.813 (inactive) | 0.299 | -0.709 (inactive) | -0.683 (inactive) | 0.0858 |
| COC(=O)[C@@]1(Cc2ccccc2)[C@H]2c3cc(C(=O)N4CCCC4)n(Cc4ccc(C)o4)c3C[C@H]2CN1C(=O)c1ccccc1 | -1.71 (inactive) | 0.198 | 1.63 (inactive) | 0.547 (inactive) | 0.278 (inactive) | 0.52 (inactive) | -0.504 | -0.254 (inactive) | -0.867 (inactive) | -1.17 |
| COC(=O)[C@@]1(Cc2ccc(F)cc2)[C@H]2c3cc(C(=O)N4CCCC4)n(Cc4cccc5ccccc45)c3C[C@H]2CN1C(=O)c1ccccc1 | -2.25 (inactive) | 0.342 | 3.9 (inactive) | 1.03 (inactive) | 1.22 (inactive) | 0.863 (inactive) | -0.875 | 0.836 (inactive) | -0.021 (inactive) | -0.666 |
| COCCOC(=O)N1C(=O)[C@@]2(c3cc(C#CCNC(N)=O)ccc31)[C@H](c1ccccc1OCCO)N1[C@H](c3ccccc3)[C@H](c3ccccc3)OC(=O)[C@H]1[C@@H]2C(N)=O | -0.816 (inactive) | -0.111 | 4.2 (inactive) | 0.655 (inactive) | 0.4 (inactive) | 0.344 (inactive) | -0.463 | 2.29 (inactive) | -0.672 (inactive) | -0.584 |
| CCCNC(=O)[C@@]1(c2ccc([N+](=O)[O-])cc2)CC(=O)N(CC23CC4CC(CC(C4)C2)C3)[C@@H]1c1ccc(CO)cc1 | -0.0948 (inactive) | -0.409 | 5.64 (inactive) | 0.903 (inactive) | 2.2 (inactive) | 0.625 (inactive) | -0.154 | 0.328 (inactive) | -1.85 (inactive) | -0.569 |
